Test [1] is described as follows: NCI Yeast Anticancer Drug Screen. Data for the rad50 strain (AID 155).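 Further: 0% = growth of vehicle-only cultures of the same strain.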 The following applies: S. cerevisiae rad50 strain growth inhibition, hits give high values. The method in brief:
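Cells are treated with compound, grown, and their growth is then scored against vehicle-only cultures of the same repair-deficient yeast strain.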

Test [2] in a line: NCI Yeast Anticancer Drug Screen. Data for the mec2-1 strain (AID 157). Particulars: S. cerevisiae mec2-1 strain, hits give high values. The method in brief: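 Using mec2-1 yeast: add compound, measure growth, express inhibition versus vehicle-treated cultures.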
Test [3] in a line: NCI Yeast Anticancer Drug Screen. Data for the sgs1 mgt1 strain (AID 161).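 Further: 0% = growth of cultures given vehicle only.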 Particulars: S. cerevisiae sgs1 mgt1 strain, hits give high values. The method in brief: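 Percent growth inhibition was derived by comparing compound-exposed mutant yeast with vehicle-exposed cultures. The strain carries alterations in DNA damage repair.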
The nature of test [4]: NCI Yeast Anticancer Drug Screen. Data for the cln2 rad14 strain (AID 165).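 Further: 0% = growth equal to vehicle treated cultures.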 The following applies: S. cerevisiae cln2 rad14 strain, hits give high values. The method in brief:
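Yeast strain cln2 rad14, bearing defects in cell cycle control and DNA repair, serves as the test system; values reflect growth inhibition compared with vehicle.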

A short description of test [5]: NCI Yeast Anticancer Drug Screen. Data for the bub3 strain (AID 167). Particulars: S. cerevisiae bub3 mutant strain, hits give high values. The method in brief:
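Part of a panel of yeast mutants defective in DNA damage repair or cell cycle regulation. Each strain is grown with compound, and inhibition is calculated relative to solvent-treated cultures.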

Test [6] in a line: NCI Yeast Anticancer Drug Screen. Data for the mlh1 rad18 strain (AID 175). Particulars: S. cerevisiae mlh1 rad18 strain growth inhibition, hits give high values. The method in brief:
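Steps: expose repair-defective yeast to compound; measure growth; express inhibition against vehicle-treated controls.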

Setting [7] is: at 5.0 µM (retest, dose inferred, filed as 0.5).
Where [8] appears, read: at 50.0 µM (retest, dose inferred, filed as 5.0).

About 79,000 compounds went through this panel and 15% of them were active in at least one assay; those are over-represented in the sample as a whole. A number with no mark means an inactive call. Active and inactive are the calls of the source. No stated cut-off is given here; in the data, active means growth inhibition above about 70%; inactive means the rest.

As to `Clc1nssc1=Nc1nonc1-c1ccccc1`, the growth inhibition is 59% in test [1] (setting [7]); 99% (active) in test [1] (setting [8]); 88.7% (active) in test [1] (at 50.0 µM); 64% in test [2] (setting [7]); 100% (active) in test [2] (setting [8]); 91.2% (active) in test [2] (at 50.0 µM). In addition, the growth inhibition in test [3] (setting [7]) was 86% (active); in test [3] (setting [8]), 100% (active); in test [3] (at 50.0 µM) it was 79.9% (active); in test [4] (setting [7]) it was 68%; in test [4] (setting [8]) it was 96% (active); in test [4] (at 50.0 µM), 48.6%. The growth inhibition in test [5] (setting [7]) is 97% (active); in test [5] (setting [8]) it was 99% (active); in test [5] (at 50.0 µM), 79.7% (active); in test [6] (setting [7]), 49%; in test [6] (setting [8]), 98% (active); in test [6] (at 50.0 µM) it was 92.2% (active).

For the compound `COc1ccc(C2=C(Cl)C(=O)N(c3ccc(C)cc3)C(=O)C2(Cl)Cl)cc1`, the growth inhibition in test [1] (setting [7]) was 14%; in test [1] (setting [8]) it was 59%; in test [1] (at 50.0 µM), 83.3% (active); in test [2] (setting [7]), -2%; in test [2] (setting [8]), 36%; in test [2] (at 50.0 µM), 96.8% (active). Moreover, the growth inhibition in test [3] (setting [7]) was 24%; in test [3] (setting [8]) it was 83% (active); in test [3] (at 50.0 µM), 94.2% (active); in test [4] (setting [7]) it was 1%; in test [4] (setting [8]), 19%; in test [4] (at 50.0 µM) it was 54.3%. For the same compound, the growth inhibition in test [5] (setting [7]) is -7%; in test [5] (setting [8]) it was 22%; in test [5] (at 50.0 µM) it was 76.3% (active); in test [6] (setting [7]), 12%; in test [6] (setting [8]), 33%; in test [6] (at 50.0 µM), 94% (active).

On to `COc1cc(/C=C2\S/C(=N/Nc3nc(-c4ccc(Br)cc4)cs3)NC2=O)cc(OC)c1OC`, for which the growth inhibition is -2% in test [1] (setting [7]); 67% in test [1] (setting [8]); 84.8% (active) in test [1] (at 50.0 µM); -23% in test [2] (setting [7]); 74% (active) in test [2] (setting [8]); 76.2% (active) in test [2] (at 50.0 µM). Besides, the growth inhibition in test [3] (setting [7]) is -9%; in test [3] (setting [8]), 86% (active); in test [3] (at 50.0 µM), 97.8% (active); in test [4] (setting [7]), -6%; in test [4] (setting [8]) it was 71% (active); in test [4] (at 50.0 µM), 80.2% (active). Moreover, the growth inhibition in test [5] (setting [7]) was 31%; in test [5] (setting [8]), 97% (active); in test [5] (at 50.0 µM), 95.3% (active); in test [6] (setting [7]), 2%; in test [6] (setting [8]), 75% (active); in test [6] (at 50.0 µM) it was 91.5% (active).

Take `COc1cc(NCC(C#N)C#N)ccc1N=Nc1ccc(Cl)cc1`: the growth inhibition in test [1] (setting [7]) was -5%; in test [1] (setting [8]) it was 58%; in test [1] (at 50.0 µM), 86.2% (active); in test [2] (setting [7]), -2%; in test [2] (setting [8]), 67%; in test [2] (at 50.0 µM), 70.8% (active). In addition, the growth inhibition in test [3] (setting [7]) is 4%; in test [3] (setting [8]) it was 72% (active); in test [3] (at 50.0 µM) it was 85.3% (active); in test [4] (setting [7]) it was -7%; in test [4] (setting [8]) it was 46%; in test [4] (at 50.0 µM), 76.8% (active). The growth inhibition in test [5] (setting [7]) is -23%; in test [5] (setting [8]), 87% (active); in test [5] (at 50.0 µM) it was 79.5% (active); in test [6] (setting [7]), -37%; in test [6] (setting [8]) it was 81% (active); in test [6] (at 50.0 µM), 82.7% (active).

Consider `Oc1cccc(-c2nc(-c3ccccc3)c(-c3ccccc3)[nH]2)c1`, for which the growth inhibition in test [1] (setting [7]) is 57%; in test [1] (setting [8]), 58%; in test [1] (at 50.0 µM), 98.5% (active); in test [2] (setting [7]), -2%; in test [2] (setting [8]), 22%; in test [2] (at 50.0 µM), 98.8% (active). Also, the growth inhibition in test [3] (setting [7]) is 29%; in test [3] (setting [8]), 69%; in test [3] (at 50.0 µM), 53.1%; in test [4] (setting [7]), 8%; in test [4] (setting [8]), 22%; in test [4] (at 50.0 µM), 99.2% (active). The growth inhibition in test [5] (setting [7]) is 32%; in test [5] (setting [8]), 43%; in test [5] (at 50.0 µM) it was 98.8% (active); in test [6] (setting [7]) it was 29%; in test [6] (setting [8]), 43%; in test [6] (at 50.0 µM), 98.5% (active).

For `O/N=C1/CCCC/C1=C\c1ccc(Cl)c(Cl)c1`, the growth inhibition in test [1] (setting [7]) is 5%; in test [1] (setting [8]), 99% (active); in test [1] (at 50.0 µM), 98.8% (active); in test [2] (setting [7]), 1%; in test [2] (setting [8]), 99% (active); in test [2] (at 50.0 µM), 99.3% (active). Further, the growth inhibition was 28% in test [3] (setting [7]); 100% (active) in test [3] (setting [8]); 99.2% (active) in test [3] (at 50.0 µM); -6% in test [4] (setting [7]); 99% (active) in test [4] (setting [8]); 99.2% (active) in test [4] (at 50.0 µM). Besides, the growth inhibition is -3% in test [5] (setting [7]); 99% (active) in test [5] (setting [8]); 99.3% (active) in test [5] (at 50.0 µM); 11% in test [6] (setting [7]); 96% (active) in test [6] (setting [8]); 99.1% (active) in test [6] (at 50.0 µM).

Take `S=c1[nH]nc(SCc2ccc(Cl)c(Cl)c2)c2[nH]cnc12`: the growth inhibition in test [1] (setting [7]) was -4%; in test [1] (setting [8]), -13%; in test [1] (at 50.0 µM), 1.45%; in test [2] (setting [7]), -11%; in test [2] (setting [8]), -2%; in test [2] (at 50.0 µM), 9.2%. Besides, the growth inhibition in test [3] (setting [7]) is -14%; in test [3] (setting [8]), -14%; in test [3] (at 50.0 µM), 21.2%; in test [4] (setting [7]) it was -10%; in test [4] (setting [8]) it was -16%; in test [4] (at 50.0 µM), 28.8%. Further, the growth inhibition in test [5] (setting [7]) was -8%; in test [5] (setting [8]), -8%; in test [5] (at 50.0 µM) it was 9.25%; in test [6] (setting [7]), -21%; in test [6] (setting [8]), -16%; in test [6] (at 50.0 µM), 5.2%.

For `C[N+]1(C)CCCC(OCCCCCCCCCCCCCCOC2CCC[N+](C)(C)C2)C1` (configuration not stated), the growth inhibition in test [1] (setting [7]) is 14%; in test [1] (setting [8]) it was 95% (active); in test [1] (at 50.0 µM) it was 87.9% (active); in test [2] (setting [7]), 34%; in test [2] (setting [8]) it was 98% (active); in test [2] (at 50.0 µM), 80.5% (active). In addition, the growth inhibition was 35% in test [3] (setting [7]); 97% (active) in test [3] (setting [8]); 98.8% (active) in test [3] (at 50.0 µM); 37% in test [4] (setting [7]); 92% (active) in test [4] (setting [8]); 98.2% (active) in test [4] (at 50.0 µM). Also, the growth inhibition in test [5] (setting [7]) is 37%; in test [5] (setting [8]) it was 94% (active); in test [5] (at 50.0 µM), 97.6% (active); in test [6] (setting [7]), 77% (active); in test [6] (setting [8]), 97% (active); in test [6] (at 50.0 µM), 99% (active).

Regarding `COC(=O)/C=C1/OC(c2ccccc2)=CC1=O`, the growth inhibition in test [1] (setting [7]) was 31%; in test [1] (setting [8]) it was 31%; in test [1] (at 50.0 µM), 87.5% (active); in test [2] (setting [7]), 8%; in test [2] (setting [8]) it was 8%; in test [2] (at 50.0 µM), 91.7% (active). The growth inhibition was 22% in test [3] (setting [7]); 22% in test [3] (setting [8]); 57% in test [3] (at 50.0 µM); -2% in test [4] (setting [7]); -2% in test [4] (setting [8]); 70.3% (active) in test [4] (at 50.0 µM). Also, the growth inhibition in test [5] (setting [7]) is 0%; in test [5] (setting [8]), 0%; in test [5] (at 50.0 µM) it was 85.8% (active); in test [6] (setting [7]), 9%; in test [6] (setting [8]), 9%; in test [6] (at 50.0 µM), 86.2% (active).

The values are drawn from PubChem BioAssay (NCI).
